Measured values taken from PubChem BioAssay (Tox21).
Where “and” joins values, the source holds several entries; their conditions need not be identical. Equal entries are not always repeated. Inconclusive results are not listed. Calls of active or inactive are those of the source. Unless noted, the call rests on the fitted dose curve; in most records, active means well fitted curve in the direction sought with a large enough effect in the repeat runs; inconclusive means weak or mixed curves; inactive means no such curve, though single readings can be large; an effect the other way counts as inactive or inconclusive.

Assays:
[1] = biological target: Luciferin 4-monooxygenase (Photinus pyralis) (UniProt P08659); assay: qHTS assay to identify small molecule inhibitors of firefly luciferase (AID 1224835); further: nearly all actives have a fitted effect of over 25% in size; further: potency means the concentration at half of the fitted maximal effect
Sequence of Luciferin 4-monooxygenase (Photinus pyralis) (P08659 whole entry, looked up): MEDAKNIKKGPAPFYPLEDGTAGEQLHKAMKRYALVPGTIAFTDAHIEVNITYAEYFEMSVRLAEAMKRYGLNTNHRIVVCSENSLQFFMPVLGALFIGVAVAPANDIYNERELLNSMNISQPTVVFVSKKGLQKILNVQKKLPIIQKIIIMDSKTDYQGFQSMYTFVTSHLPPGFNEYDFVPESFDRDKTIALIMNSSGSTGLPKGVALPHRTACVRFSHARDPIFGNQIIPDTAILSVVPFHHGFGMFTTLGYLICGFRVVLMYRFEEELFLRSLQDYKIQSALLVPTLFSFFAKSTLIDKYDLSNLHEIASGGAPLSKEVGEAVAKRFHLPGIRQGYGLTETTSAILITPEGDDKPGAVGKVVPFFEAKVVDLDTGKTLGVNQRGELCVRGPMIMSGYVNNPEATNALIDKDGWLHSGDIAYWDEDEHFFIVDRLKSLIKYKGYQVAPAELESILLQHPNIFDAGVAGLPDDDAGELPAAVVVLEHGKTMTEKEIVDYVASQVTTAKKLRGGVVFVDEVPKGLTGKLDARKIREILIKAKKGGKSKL
Summary of the method: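 Biochemical qHTS: compounds run as interplate titrations against purified firefly enzyme, with D-luciferin and ATP each at its KM concentration. Light output recorded by CCD imaging.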

[2] = qHTS assay to identify small molecule agonists of the constitutive androstane receptor (CAR) signaling pathway - cell viability counter screen (AID 1224836); further: nearly all actives have a fitted effect of over 45% in size; further: potency means the concentration at half of the fitted maximal effect
Summary of the method: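 23 h treatment, 37 C, 5% CO2. Cell line: HepG2 stably expressing hCAR with a CYP2B6-2.2kb construct. Co-treatment: PK11195, 0.75 uM final. Read-out: CellTiter-Fluor fluorescence intensity.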

[3] = qHTS assay to identify small molecule antagonists of the constitutive androstane receptor (CAR) signaling pathway - cell viability counter screen (AID 1224837); further: nearly all actives have a fitted effect of over 45% in size; further: potency means the concentration at half of the fitted maximal effect
Summary of the method: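 Using CellTiter-Fluor, viability is scored in HepG2 cells stably carrying hCAR and a 2.2kb CYP2B6 reporter after 23 hr compound exposure across 15 concentrations, with CITCO present at 50 nM.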

[4] = biological target: Nuclear receptor subfamily 1 group I member 3 (Homo sapiens) (UniProt Q14994); assay: qHTS assay to identify small molecule antagonists of the constitutive androstane receptor (CAR) signaling pathway (AID 1224838);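 further: HepG2 cells stably expressing hCAR with CYP2B6 luciferase reporter stimulated by CITCO; nearly all actives have a fitted effect of over 40% in size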; further: potency means the concentration at half of the fitted maximal effect
Sequence of Nuclear receptor subfamily 1 group I member 3 (Homo sapiens) (Q14994 whole entry, looked up): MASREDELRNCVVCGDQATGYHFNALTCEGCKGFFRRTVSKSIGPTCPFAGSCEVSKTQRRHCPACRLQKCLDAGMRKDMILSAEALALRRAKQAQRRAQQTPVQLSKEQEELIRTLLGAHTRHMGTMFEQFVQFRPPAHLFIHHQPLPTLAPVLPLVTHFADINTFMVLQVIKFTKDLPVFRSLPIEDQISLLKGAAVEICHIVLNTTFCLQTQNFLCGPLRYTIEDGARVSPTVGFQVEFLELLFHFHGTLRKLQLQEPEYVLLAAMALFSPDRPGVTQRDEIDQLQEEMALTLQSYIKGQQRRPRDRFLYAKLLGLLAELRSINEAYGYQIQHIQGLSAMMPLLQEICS
Summary of the method: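 Reporter luminescence was quantified after 24 h exposure of hCAR/CYP2B6-2.2kb double-stable HepG2 cells to compounds at 15 concentrations in the presence of 50 nM CITCO final.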

[5] = biological target: Nuclear receptor subfamily 1 group I member 3 (Homo sapiens) (UniProt Q14994); assay: qHTS assay to identify small molecule agonists of the constitutive androstane receptor (CAR) signaling pathway (AID 1224839); further: nearly all actives have a fitted effect of over 15% in size; further: potency means the concentration at half of the fitted maximal effect;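 on activation: HepG2 cells stably carrying human CAR and a CYP2B6 luciferase reporter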
Summary of the method: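 Compounds tested at 15 concentrations on HepG2 cells stably harbouring hCAR and CYP2B6-2.2kb reporter constructs, co-treated with PK11195 (0.75 uM final), 24 h at 37 C; luminescent reporter signal quantified.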

[6] = qHTS assay to identify small molecule antagonists of the estrogen related receptor signaling pathway with the pleiotropic PPARgamma coactivator (PGC) from Tox21 10K library - cell viability counter screen (AID 1224840; active means well fitted cell-killing curve with a large enough effect in the repeat runs, not every such curve was filed as active; further: nearly all actives have a fitted effect of over 40% in size; further: potency means the concentration at half of the fitted maximal effect)
Summary of the method: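 Here the PGC/ERR cells serve as a cytotoxicity control: they are exposed to compounds for 17.5 hours at 37 C, and live-cell signal is quantified using CellTiter-Fluor fluorescence.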

[7] = qHTS assay to identify small molecule antagonists of the estrogen related receptor signaling pathway with the pleiotropic PPARgamma coactivator (PGC) from Tox21 10K library (AID 1224841; call rule not given here; further: actives are mostly falling curves and most rising ones were filed inactive; nearly all actives have a fitted effect of over 50% in size; further: potency means the concentration at half of the fitted maximal effect)
Summary of the method: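 Each well held 2,000 PGC/ERR cells, pre-incubated six hours (37 C, 5% CO2). Test substances in DMSO were added by pin tool and left for 18 h at 37 C before luciferase detection by One-Glo.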

[8] = qHTS assay to identify small molecule agonists of the estrogen related receptor signaling pathway with the pleiotropic PPARgamma coactivator (PGC) from Tox21 10K library (AID 1224842); further: nearly all actives have a fitted effect of over 15% in size
Summary of the method: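 PGC/ERR reporter cell line, 2,000 cells per well, incubated 6 h at 37 C before 23 nL compound in DMSO was added. After 18 h at 37 C, One-Glo luminescence read following 30 min at room temperature.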

[9] = biological target: Thyrotropin receptor (Homo sapiens) (UniProt P16473); assay: qHTS assay to identify small molecule agonists of the thyroid stimulating hormone receptor (TSHR) signaling pathway (AID 1224843; calls by dose curve; further: nearly all actives have a fitted effect of over 45% in size; further: potency means the concentration at half of the fitted maximal effect)
Sequence of Thyrotropin receptor (Homo sapiens) (P16473 whole entry, looked up): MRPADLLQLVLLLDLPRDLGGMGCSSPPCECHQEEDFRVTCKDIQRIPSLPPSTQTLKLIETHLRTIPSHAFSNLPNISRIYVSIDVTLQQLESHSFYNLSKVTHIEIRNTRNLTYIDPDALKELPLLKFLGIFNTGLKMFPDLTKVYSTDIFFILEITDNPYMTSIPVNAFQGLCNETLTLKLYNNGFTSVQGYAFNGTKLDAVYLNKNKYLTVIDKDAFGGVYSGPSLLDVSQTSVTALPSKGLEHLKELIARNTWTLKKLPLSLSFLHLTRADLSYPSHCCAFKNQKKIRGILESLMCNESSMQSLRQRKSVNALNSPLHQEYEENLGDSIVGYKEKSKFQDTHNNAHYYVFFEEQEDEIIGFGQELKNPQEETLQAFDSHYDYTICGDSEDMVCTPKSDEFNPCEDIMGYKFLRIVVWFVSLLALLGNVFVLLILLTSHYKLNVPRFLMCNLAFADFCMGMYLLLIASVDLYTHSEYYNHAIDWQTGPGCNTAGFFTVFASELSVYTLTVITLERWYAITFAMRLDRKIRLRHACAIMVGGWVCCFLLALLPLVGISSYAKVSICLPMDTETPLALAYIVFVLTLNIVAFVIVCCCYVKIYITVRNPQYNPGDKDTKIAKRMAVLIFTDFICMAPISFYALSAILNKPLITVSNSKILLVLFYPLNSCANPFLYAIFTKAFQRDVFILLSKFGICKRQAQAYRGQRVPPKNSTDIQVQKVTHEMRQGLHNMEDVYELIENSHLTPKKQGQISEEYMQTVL
Summary of the method: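 Steps: seed 800 TSHR-HEK293 cells per well; add test compound and hold 30 min at ambient temperature; dispense cAMP-d2 then anti-cAMP cryptate; incubate 1 h at ambient; measure fluorescence intensity.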

[10] = qHTS assay to identify small molecule agonists of the hypoxia (HIF-1) signaling pathway - cell viability counter screen (AID 1224844; calls by dose curve; further: nearly all actives have a fitted effect of over 50% in size; further: potency means the concentration at half of the fitted maximal effect)
Summary of the method: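 Multiplexed with the HRE beta-lactamase assay, this viability read used CellTiter-Glo luminescence (30 min, RT) on HRE-bla ME-180 cells treated 17 hrs with compounds in 0.5% dialyzed FBS medium.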

[11] = qHTS assay to identify small molecule agonists of H2AX (AID 1224845; active means well fitted activation curve with a large enough effect in the signal ratio in the repeat runs, not every such curve was filed as active; the % refers to the signal ratio)
Summary of the method: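 Wild-type CHO-K1 cells, plated overnight, exposed 3hr at 37C to 15 concentrations (0.76% DMSO final). Lysed, then HTRF anti-pH2AX (S139) cryptate and anti-H2AX-d2 antibodies, 24 hr room temperature; 665/620 nm emission read.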

[12] = qHTS assay to identify small molecule agonists of the hypoxia (HIF-1) signaling pathway (AID 1224846; active means well fitted activation curve with a large enough effect in the signal ratio in the repeat runs, not every such curve was filed as active; the % refers to the signal ratio)
Summary of the method: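 Hypoxia-pathway activation was scored as increased beta-lactamase from an HRE-controlled reporter in ME-180 cells; plated at 2,000 cells per well with 0.5% dialyzed FBS, they were exposed 17 hrs to compounds and then given CCF4-AM.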

[13] = qHTS assay to identify small molecule agonists of the estrogen related receptor (ERR) signaling pathway from Tox21 library (AID 1224849; calls by dose curve; further: nearly all actives have a fitted effect of over 15% in size); details: ERR reporter cell line, ONE-Glo luciferase, 18 h; at 92.4 µM (top of the series) unless noted
Summary of the method: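 Six hours post-seeding at 37 C/5% CO2, ERR cells receive DMSO-solubilised compounds; after 18 h at 37 C, ONE-Glo reagent is applied and luminescence recorded.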

[14] = qHTS RealTime-Glo MT Cell Viability Assay in HepG2 cells - 24 hour (AID 1224867); further: nearly all actives have a fitted effect of over 50% in size; further: potency means the concentration at half of the fitted maximal effect
Summary of the method: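 Cells + NanoLuc/prosubstrate dispensed (600 cells/well) → 5 h at 37 C/5% CO2 → compounds in DMSO transferred → 40 h incubation at 37 C, luminescence read at 0, 8, 16, 24, 32, 40 h.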

[15] = qHTS RealTime-Glo MT Cell Viability Assay in HEK293 cells - 32 hour (AID 1224868); further: nearly all actives have a fitted effect of over 50% in size; further: potency means the concentration at half of the fitted maximal effect; on activity change, negative = cytotoxic: top concentration of the series differs between compounds
Summary of the method: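 Tox21 10K qHTS, HEK293, 600 cells/well, RealTime-Glo reagent co-dispensed with cells; 5 h preincubation, compound by pintool, 37 C, luminescence at 0–40 h.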

[16] = A CellTox Green Cytotoxicity Assay to monitor cytotoxicity in HEK293 cells - 0 hour (AID 1224869); further: nearly all actives have a fitted effect of over 50% in size
Summary of the method: (§1)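 Seeding of HEK293 cells together with cytotoxicity dye preceded a 5 h incubation at 37 C/5% CO2. Test compounds in DMSO were then added and fluorescence monitored across 40 h.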

[17] = qHTS RealTime-Glo MT Cell Viability Assay in HepG2 cells - 40 hour (AID 1224870); further: nearly all actives have a fitted effect of over 50% in size; further: potency means the concentration at half of the fitted maximal effect
Summary of the method: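 HepG2 cells (600/well) mixed with RealTime-Glo MT reagent, settled 5 h at 37 C/5% CO2 before compound addition. Nonlytic NanoLuc luminescence from viable-cell prosubstrate reduction read repeatedly during 40 h treatment at 37 C.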

[18] = qHTS assay to identify small molecule agonists of H2AX - cell viability counter screen (AID 1224847; calls by dose curve; further: nearly all actives have a fitted effect of over 30% in size; further: potency means the concentration at half of the fitted maximal effect; on activity change, negative = cytotoxicity: top concentration of the series differs between compounds)
Summary of the method: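 Compounds tested at 15 concentrations were incubated 3 hr at 37C with wild-type CHO-K1 cells; cellular ATP-based luminescence (CellTiter-Glo) indicated viability.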

[19] = qHTS assay to identify small molecule antagonists of the estrogen related receptor (ERR) signaling pathway from Tox21 library (AID 1224848); further: nearly all actives have a fitted effect of over 50% in size; further: potency means the concentration at half of the fitted maximal effect
Summary of the method: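 Luminescent reporter read-out (ONE-Glo) from NTP's ERR cell line after 18 h treatment at 37 C with DMSO-dissolved Tox21 compounds; cells pre-plated 6 h beforehand at 2,000 per well.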

[20] = A CellTox Green Cytotoxicity Assay to monitor cytotoxicity in HEK293 cells - 40 hour (AID 1224871); further: nearly all actives have a fitted effect of over 45% in size; further: potency means the concentration at half of the fitted maximal effect
Summary of the method: as §1
On the % scale 0 is the no-effect control and ±100 the full control effect.

Cc1ccc(OP(=O)(Oc2ccccc2)Oc2ccccc2)cc1
inactive: Potency [1] | Potency [2] | Potency [3] | Potency [4] | Potency [6] | Potency [8] | Potency [10] | Potency [11] | outcome [12] | activity change, positive = activation [13] -20.3% | Potency [14] | Potency [15] | Potency [16] | Potency [17]
active: Potency [5] 17.5 µM | Potency [7] 24.7 µM | Potency [9] 15.6 µM

CCS(=O)(=O)c1cccnc1S(=O)(=O)NC(=O)Nc1nc(OC)cc(OC)n1
active: Potency [5] 54.5 µM
inactive: Potency [1] | Potency [2] | Potency [3] | Potency [4] | Potency [6] | Potency [8] | Potency [9] | Potency [10] | Potency [11] | outcome [12] | Potency [18] | Potency [19] | activity change, positive = activation [13] 6.39% | Potency [14] | Potency [15] | Potency [16] | Potency [17]

ClC1=C(Cl)[C@]2(Cl)[C@@H]3[C@@H](Cl)[C@H](Cl)C[C@@H]3[C@@]1(Cl)C2(Cl)Cl
inactive: Potency [1] | Potency [2] | Potency [3] | Potency [4] | Potency [5] | Potency [6] | Potency [7] | Potency [8] | Potency [10] | Potency [11] | outcome [12] | Potency [18] | Potency [19] | activity change, positive = activation [13] -5.06% | Potency [14] | Potency [15] | Potency [17]

O=C/C(Cl)=C(/Cl)C(=O)O
inactive: Potency [1] | Potency [2] | Potency [3] | Potency [4] | Potency [5] | Potency [6] | Potency [7] | Potency [8] | Potency [9] | Potency [18] | Potency [19] | activity change, positive = activation [13] -23.8% and 0.311% | Potency [14] | Potency [16] | Potency [17] | Potency [20]

BrC(Br)Br
inactive: Potency [1] | Potency [2] | Potency [3] | Potency [4] | Potency [5] | Potency [6] | Potency [7] | Potency [8] | Potency [9] | Potency [10] | Potency [11] | outcome [12] | Potency [18] | Potency [19] | activity change, positive = activation [13] 0.336% | Potency [14] | Potency [15] | Potency [16] | Potency [17] | Potency [20]

Brc1c(Br)c(Br)c(Oc2c(Br)c(Br)c(Br)c(Br)c2Br)c(Br)c1Br
inactive: activity change, negative = inhibition [1] 1.46% [at 23.6 µM] | viability change, negative = cytotoxic [2] -2.08% [at 19 µM] | activity change, negative = cytotoxicity [3] 5.53% [at 19 µM] | activity, negative = inhibition [4] -4.8% [at 19 µM] | activation [5] -0.206% [at 19 µM] | viability change, negative = cytotoxic [6] 10.1% [at 19 µM] | activity, negative = inhibition [7] 39.4% [at 19 µM] | activation [8] 1.27% [at 19 µM] | activation [9] -5.88% [at 19 µM] | activity change, negative = cytotoxicity [10] 12% [at 15.8 µM] | activation (H2AX phosphorylation) [11] -7.06% [at 31.6 µM] | activation [12] 0.0203% [at 15.8 µM] | activity change, negative = cytotoxicity [18] 2.26% [at 31.6 µM] | activity, negative = inhibition [19] 6.83% [at 19 µM] | activity change, positive = activation [13] 3.27% [at 19 µM] | activity change, negative = cytotoxicity [14] -1.54% [at 15.8 µM] | activity change, negative = cytotoxic [15] 5.03% [at 15.8 µM] | cytotoxicity [16] -1.03% [at 15.8 µM] | activity change, negative = cytotoxic [17] -6.21% [at 15.8 µM] | cytotoxicity increase [20] 1.02% [at 15.8 µM]

Cl/C=C\CCl
inactive: Potency [1] | Potency [2] | Potency [3] | Potency [4] | Potency [5] | Potency [6] | Potency [7] | Potency [8] | Potency [9] | Potency [10] | Potency [11] | outcome [12] | Potency [18] | Potency [19] | activity change, positive = activation [13] 3.81% | Potency [14] | Potency [15] | Potency [16] | Potency [17] | Potency [20]

Cc1cc(SCc2sc(-c3ccc(C(F)(F)F)c(F)c3)nc2C)ccc1OCC(=O)O
active: Potency [1] 44.8 µM | Potency [10] 12.3 µM | Potency [18] 101 µM
inactive: Potency [2] | Potency [3] | Potency [4] | Potency [5] | Potency [6] | Potency [7] | Potency [8] | Potency [11] | activity change, positive = activation [13] -21.2% | Potency [14] | Potency [16] | Potency [20]

C1CCC2CCCCC2C1 (centres undefined)
inactive: Potency [1] | Potency [2] | Potency [3] | Potency [4] | Potency [5] | Potency [6] | Potency [7] | Potency [8] | Potency [10] | outcome [12] | Potency [18] | Potency [19] | activity change, positive = activation [13] -0.0659% | Potency [14] | Potency [15] | Potency [16] | Potency [17] | Potency [20]

CCCCCCCCCCCCCCCCCCn1cc[n+](C)c1
active: Potency [2] 24.2 µM | Potency [3] 17.1 µM | Potency [4] 43 µM | Potency [6] 30.5 µM | Potency [7] 24.2 µM | Potency [10] 43.4 µM | Potency [18] 22.4 µM | Potency [19] 5.42 µM | Potency [14] 34.5 µM | Potency [15] 7.72 µM | Potency [17] 21.7 µM | Potency [20] 19.4 µM
inactive: Potency [1] | Potency [5] | Potency [8] | Potency [9] | activity change, positive = activation [13] -74.3% | Potency [16]
